The entries come from a sample that favours hits as a whole.
FECH inh: blocks human mitochondrial ferrochelatase activity. AID 1671448. 20,000 tested, 3.3% active. purified FECH, Ni-mesoporphyrin absorbance 550 nm. calls only at 10 µM (by protocol);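 active = enzyme reaction rate more than 3 SD below the solvent-only control wells on the same plate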;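 also: lower slope than DMSO wells means FECH inhibition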
Target sequence (P22830 whole entry, looked up): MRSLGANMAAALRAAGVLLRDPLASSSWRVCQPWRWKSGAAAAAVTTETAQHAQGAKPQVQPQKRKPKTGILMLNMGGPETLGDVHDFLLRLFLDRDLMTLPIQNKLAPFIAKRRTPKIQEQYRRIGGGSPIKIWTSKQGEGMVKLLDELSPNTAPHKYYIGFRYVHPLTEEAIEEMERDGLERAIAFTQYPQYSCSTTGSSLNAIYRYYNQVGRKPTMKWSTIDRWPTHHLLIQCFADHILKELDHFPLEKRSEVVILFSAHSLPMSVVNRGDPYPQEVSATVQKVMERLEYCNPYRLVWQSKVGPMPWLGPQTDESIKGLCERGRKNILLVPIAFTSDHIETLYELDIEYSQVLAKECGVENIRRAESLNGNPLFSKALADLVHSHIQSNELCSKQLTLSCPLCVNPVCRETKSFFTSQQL
* = called active by the depositor; i = inactive; + = active, no number.

SMILES | FECH inh
Cc1ccc(C)c(OCCN(C)C(=O)c2cc3ncc(CCO)cn3n2)c1 | +
Cc1ccc(-c2nc(CSc3nc4c(c(=O)[nH]3)CCCC4)c(C)o2)cc1 | i
O=C(CSCc1nc(-c2ccccc2)no1)NCc1ccc2c(c1)OCO2 | i
CCCCOc1ccc(C(=O)Nc2cc(N3CCCS3(=O)=O)ccc2OC)cc1 | i
O=C(CCCN1C(=O)c2cccnc2Sc2ccccc21)Nc1cc(-c2cccc(Cl)c2)no1 | i
Cn1c(CCc2ccccc2NC(=O)C2CCCN(S(=O)(=O)N3CCCC3)C2)nc2ccccc21 (configuration not stated) | i
CC(C)(C(=O)NCC1CCN(Cc2cnc[nH]2)C1)c1ccccc1 (configuration not stated) | i
CCSc1ncc(-c2nccn2Cc2ccc3c(c2)OCO3)cn1 | i
Cc1ccc(Nc2nc(N3CCN(CCO)CC3)nc3c2cnn3-c2ccccc2)cc1C | i
CC(C)Cc1ccc(S(=O)(=O)NCc2nc3cccnc3n2Cc2ccccc2)cc1 | i
COc1ccccc1CNC(=O)c1nc[nH]c1C(=O)N1CCC(C)CC1 | i
CCCc1cc(Sc2ccc(NC(=O)c3cccc(C)c3)cc2)n2ncnc2n1 | i
CSc1ccc(CC(=O)N2CCCC(CN3CCCC3)C2)cc1 (configuration not stated) | i
CCCc1c(C)nc2ncnn2c1Sc1ccc(NC(=O)c2cccc(Cl)c2)cc1 | +
COc1ccccc1C(=O)Nc1nc2n(n1)C(c1ccc(Cl)cc1)C=C(c1ccccc1)N2 (configuration not stated) | i
Cc1ccc2cc(-c3noc(CCC(=O)NC(C)C)n3)c(=O)[nH]c2c1 | i
COc1ccc(NC(=O)CC(=O)N2CCN(C)C3(CCN(C)CC3)C2)cc1 | +
CCc1ccccc1NS(=O)(=O)c1cc(C(=O)N2CCCC2)cs1 | i
Cc1ccc(-c2ncc3c(=O)n(Cc4c(C)cc(C)cc4C)c(=O)n(C)c3n2)cc1 | i
OCc1ccc(-c2nccn2-c2ccc3cn[nH]c3c2)o1 | i
O=C(CCC(=O)N1CCOC2(CNCCOC2)C1)NC1CCCC1 (configuration not stated) | i
CC(C)NC(=O)c1nc[nH]c1C(=O)NCC1CC1 | i
COc1ccc(OC)c(Nc2nc(NCc3ccccc3Cl)nc3c2cnn3-c2ccccc2)c1 | +
CCc1c(C)nc2ncnn2c1Sc1ccc(NC(=O)NCCc2ccccc2)cc1 | +
COCC1(C(=O)N(Cc2nccn2C)C2CC2)CCC1 | i
SMILES | FECH inh
COC(C)c1ccc(-c2cc(C(=O)O)cc(S(=O)(=O)N3CCOCC3)c2)cc1 (configuration not stated) | i
Cc1ccc(NCc2nc3nc4c(c(=O)n3[nH]2)CCC4)c(C)c1 | +
Cc1cc(C)n2nc(N(CCOc3ccccc3)S(=O)(=O)c3ccc(Cl)cc3)nc2n1 | i
CCCNC(=O)Cn1c(=O)n(Cc2ccc(C(=O)NC)cc2)c(=O)c2cc(OC)c(OC)cc21 | i
Cc1ccc2cc(CN(C)Cc3nc(C)no3)c(N3CCOCC3)nc2c1 | i
COc1ccc(-c2cc(C(=O)NCc3ccc(F)cc3)[nH]n2)cc1S(N)(=O)=O | i
CCC(C(=O)Nc1ccc(Nc2nc(C)cc(N(C)C)n2)cc1)c1ccccc1 (configuration not stated) | +
CCCNC(=O)c1[nH]cnc1C(=O)NC1CCCCNC1=O (configuration not stated) | i
COc1ccc(-c2ncc3c(=O)n(Cc4cccc(OC)c4)c(=O)n(C)c3n2)cc1 | i
Cn1c(=O)c2c(-c3c(F)cccc3Cl)c(NCc3ccccc3)oc2n(C)c1=O | i
CCOC(=O)CCc1c(C)nc2nc(CNc3ccc(Cl)cc3)[nH]n2c1=O | +
CC(C)c1cc(C(=O)NC2CC(=O)N(C3Cc4ccccc4C3)C2)cs1 (configuration not stated) | i
Cc1ccc(N(Cc2nc3nc(C)cc(C)n3n2)C(=O)c2ccc(C(C)(C)C)cc2)cc1 | +
CCCC(=O)Nc1nc2n(n1)C(c1c(F)cccc1Cl)C=C(c1ccccc1)N2 (configuration not stated) | +
CCCc1c(C)nc2ncnn2c1Sc1ccccc1NC(=O)c1ccccc1 | +
CCOc1ccc(C(=O)NCc2nc3cccnc3n2Cc2ccc(C)cc2)cc1 | i
CCn1c(=O)n(Cc2cccc(OC)c2)c(=O)c2cnc(-c3ccc(Cl)cc3)nc21 | i
CCCc1c(C)nc2ncnn2c1Sc1ccc(NS(=O)(=O)c2ccccc2Cl)cc1 | i
CCc1cccc(C)c1NS(=O)(=O)c1cc(C(=O)N2CCCC2)cs1 | i
CN1C(=O)c2ccccc2Sc2cc(-c3noc(COc4ccc(F)cc4)n3)ccc21 | i
COc1ccc(C(=O)Nc2cccc(OCc3cc(=O)n4ccc(C)cc4n3)c2)cc1 | i
CCc1ncc2c(n1)CN(C(=O)c1ccc(N3CCCC3=O)cc1)C2 | i
CCc1nc2nc(C)c(NC(=O)Nc3cccc(F)c3)c(=O)n2[nH]1 | i
CN(Cc1ncc[nH]1)C(=O)COc1ccc(F)cc1 | i
Cc1cc(COc2ccccc2)oc1C(=O)N1CCC2(CCCO2)CC1 | i
Cc1cc(C)n(CCC(=O)N(C)CCc2noc(C(C)C)n2)c(=O)n1 | +
COc1cccc(S(=O)(=O)N2CCN(Cc3nc4cccnc4n3-c3cccc(C)c3)CC2)c1 | i

Compound activity: PubChem BioAssay, Corson Lab, School of Medicine, Indiana University
